What all share (test): growth (OD600 after 10 h); higher = more growth (less inhibition)
Experiment [1] has as its system E. coli TESEC Alr+ wild-type control. To be noted: compound 0.1 mM; raw OD600 reference: median of DMSO wells 0.241, cell-free background 0.041. The method, then:
(§1)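 TESEC Mtb Alr E. coli, or the Alr+ wild-type control, in 384-well plates with Prestwick library compounds at 0.1 mM and 1% DMSO, across arabinose induction levels of 1E3 to 1E7 nM. Growth is read as OD600 after 10 h at 37 °C in triplicate biological replicates.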

Experiment [2] has as its system E. coli TESEC Mtb Alr. To be noted: compound 0.1 mM. As for the experimental part:
as §1

Another experiment deals with E. coli TESEC Mtb Asd. To be noted: compound 0.1 mM. The method, then:
(§2)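 TESEC E. coli strains in which the native enzyme is deleted and replaced by arabinose-inducible Mtb Asd, DapB, CysH or TrpD, each grown in its selective medium. Strains were screened against the Prestwick library at 0.1 mM and 1% DMSO in 384-well format at low and high arabinose induction. Growth is read as OD600 after 10 h in triplicate.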

The next experiment has as its system E. coli TESEC Mtb DapB. The following applies: compound 0.1 mM. The method, then: as §2
Experiment [3] deals with E. coli TESEC Alr+ wild-type control. To be noted: compound 0.1 mM; raw OD600 reference: median of DMSO wells 0.49, cell-free background 0.052. As for the experimental part: (§3)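 TESEC Mtb Alr E. coli (ΔaraC ΔtolC ΔentC Δalr ΔdadX, arabinose-inducible Mtb Alr) or the Alr+ wild-type control strain, grown in defined M9-fructose medium without D-alanine in 96-well plates with Prestwick library compounds at 0.1 mM and 1% DMSO. Low Alr induction is 0.1 µM arabinose and high induction is 10 mM arabinose.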

Experiment [4] has as its system E. coli TESEC Mtb Alr. The following applies: compound 0.1 mM. The method, then:
as §3
This is another data set of the same source.

Setting [5] is: arabinose 1000 nM, raw OD600 reference: median of DMSO wells 0.294, cell-free background 0.041.
Setting [6] is: arabinose 10000 nM, raw OD600 reference: median of DMSO wells 0.264, cell-free background 0.041.
Setting [7] is: arabinose 100000 nM, raw OD600 reference: median of DMSO wells 0.201, cell-free background 0.041.
[8] abbreviates: arabinose 1000000 nM, raw OD600 reference: median of DMSO wells 0.193, cell-free background 0.041.
The mark [9] stands for this setting: arabinose 10000000 nM, raw OD600 reference: median of DMSO wells 0.146, cell-free background 0.041.
Where [10] appears, read: arabinose induction (level): High, raw OD600 reference: median of DMSO wells 0.331, cell-free background 0.041.
[11] abbreviates: arabinose induction (level): Low, raw OD600 reference: median of DMSO wells 0.417, cell-free background 0.041.
Where [12] appears, read: arabinose induction (level): High, raw OD600 reference: median of DMSO wells […], cell-free background 0.041.
Where [13] appears, read: arabinose induction (level): Low, raw OD600 reference: median of DMSO wells 0.227, cell-free background 0.041.
The mark [14] stands for this setting: arabinose 100 nM, raw OD600 reference: median of DMSO wells 0.413, cell-free background 0.052.
Where [15] appears, read: arabinose 10000000 nM, raw OD600 reference: median of DMSO wells […], cell-free background 0.052.

Structures can show the parent of a compound that is named as a salt. ± gives the standard deviation of the averaged measurements.

`CC(=O)OCC(=O)[C@@]1(O)CC[C@H]2[C@@H]3CCC4=CC(=O)CC[C@]4(C)[C@H]3[C@@H](O)C[C@@]21C` [Cortisol acetate]: the growth worked out at 0.234 ± 0.0044 in experiment [1]; 0.297 ± 0.016 in the experiment with E. coli TESEC Mtb Alr [2] (setting [5]); 0.237 ± 0.0043 in the experiment with E. coli TESEC Mtb Alr [2] (setting [6]); 0.184 ± 0.018 in the experiment on E. coli TESEC Mtb Alr [2] (setting [7]); 0.151 ± 0.0056 in the experiment on E. coli TESEC Mtb Alr [2] (setting [8]); 0.141 ± 0.0061 in the experiment on E. coli TESEC Mtb Alr [2] (setting [9]). Besides, the growth in the experiment on E. coli TESEC Mtb Asd (setting [10]) amounted to 0.366 ± 0.052; in the experiment with E. coli TESEC Mtb Asd (setting [11]), 0.506 ± 0.028; in the experiment on E. coli TESEC Mtb DapB (setting [12]) it was 0.213 ± 0.0036; with E. coli TESEC Mtb DapB (setting [13]) it was 0.206 ± 0.011; in experiment [3], 0.517 ± 0.032; in the experiment with E. coli TESEC Mtb Alr [4] (setting [14]), 0.399 ± 0.014. In the experiment on E. coli TESEC Mtb Alr [4] (setting [15]), the growth was found to be 0.289 ± 0.011.

For the molecule `CC(=O)N[C@@H](CC(C)C)C(=O)O` [N-Acetyl-L-leucine], the growth in experiment [1] was determined as 0.243 ± 0.013; in the experiment with E. coli TESEC Mtb Alr [2] (setting [5]), 0.292 ± 0.016; in the experiment with E. coli TESEC Mtb Alr [2] (setting [6]) it was 0.259 ± 0.004; with E. coli TESEC Mtb Alr [2] (setting [7]), 0.219 ± 0.0097; in the experiment with E. coli TESEC Mtb Alr [2] (setting [8]) it was 0.192 ± 0.0042; in the experiment with E. coli TESEC Mtb Alr [2] (setting [9]) it was 0.134 ± 0.0046. The growth in the experiment with E. coli TESEC Mtb Asd (setting [10]) is 0.378 ± 0.077; in the experiment on E. coli TESEC Mtb Asd (setting [11]), 0.476 ± 0.0098; in the experiment with E. coli TESEC Mtb DapB (setting [12]) it was 0.206 ± 0.0033; with E. coli TESEC Mtb DapB (setting [13]) it was 0.205 ± 0.0021; in experiment [3], 0.637 ± 0.023; in the experiment with E. coli TESEC Mtb Alr [4] (setting [14]) it was 0.41 ± 0.013. The molecule further showed a growth with E. coli TESEC Mtb Alr [4] (setting [15]) of 0.349 ± 0.0042.

On to `CC[C@H](C)C(=O)O[C@H]1CCC=C2C=C[C@H](C)[C@H](CC[C@@H]3C[C@@H](O)CC(=O)O3)[C@H]21` [Mevastatin], for which the growth in experiment [1] was determined as 0.15 ± 0.0081; in the experiment on E. coli TESEC Mtb Alr [2] (setting [5]) it was 0.152 ± 0.1; in the experiment on E. coli TESEC Mtb Alr [2] (setting [6]), 0.166 ± 0.08; in the experiment on E. coli TESEC Mtb Alr [2] (setting [7]), 0.134 ± 0.0032; with E. coli TESEC Mtb Alr [2] (setting [8]) it was 0.0515 ± 0.0016; in the experiment on E. coli TESEC Mtb Alr [2] (setting [9]), 0.0677 ± 0.0034. For the same molecule, the growth turned out to be 0.135 ± 0.036 with E. coli TESEC Mtb Asd (setting [10]); 0.148 ± 0.012 in the experiment with E. coli TESEC Mtb Asd (setting [11]); 0.171 ± 0.054 with E. coli TESEC Mtb DapB (setting [12]); 0.134 ± 0.0085 in the experiment with E. coli TESEC Mtb DapB (setting [13]); 0.41 ± 0.019 in experiment [3]; 0.406 ± 0.021 with E. coli TESEC Mtb Alr [4] (setting [14]). In the experiment with E. coli TESEC Mtb Alr [4] (setting [15]), this molecule registered a growth of 0.214 ± 0.028.

With `CN1CCCC(n2nc(Cc3ccc(Cl)cc3)c3ccccc3c2=O)CC1` (configuration not stated) [Azelastine HCl], the growth in experiment [1] turned out to be 0.16 ± 0.0036; in the experiment on E. coli TESEC Mtb Alr [2] (setting [5]) it was 0.19 ± 0.011; with E. coli TESEC Mtb Alr [2] (setting [6]), 0.172 ± 0.0055; with E. coli TESEC Mtb Alr [2] (setting [7]) it was 0.193 ± 0.0073; in the experiment on E. coli TESEC Mtb Alr [2] (setting [8]), 0.105 ± 0.0015; in the experiment on E. coli TESEC Mtb Alr [2] (setting [9]) it was 0.1635 ± 0.00076. In addition, the growth is 0.157 ± 0.025 in the experiment with E. coli TESEC Mtb Asd (setting [10]); 0.241 ± 0.056 with E. coli TESEC Mtb Asd (setting [11]); 0.169 ± 0.0087 with E. coli TESEC Mtb DapB (setting [12]); 0.191 ± 0.011 in the experiment on E. coli TESEC Mtb DapB (setting [13]); 0.472 ± 0.021 in experiment [3]; 0.409 ± 0.0069 in the experiment with E. coli TESEC Mtb Alr [4] (setting [14]). Besides, in the experiment with E. coli TESEC Mtb Alr [4] (setting [15]), the growth came to 0.312 ± 0.019.
